Results on 40 sequences are retold here after the OligoGym collection.
Note: reference of the scale not given here.

One assay has as its target PEG10. Kind of assay: pooled miR-30 sensor sort-seq; sequence = guide strand. Particulars: shRNA.
On to TTTGGCAACCTCTCGCCTCTGA, for which the sensor-assay potency score (higher = more potent) is -0.158.
As to TTGTGCATCAGGTAGTGGGAGC, the sensor-assay potency score (higher = more potent) was -1.26.
The same measure, in the same setting: as for TTGATCTCTTCAGAGAGCTCGT, the figure is 0.178; as for TGCAATGTGAGGCAACACCAGC, -1.84.
For the sequence TTCCACTTGCTCTCGAAGGGTG, the sensor-assay potency score (higher = more potent) was -0.417.
On the same count and under the same terms, for TGTCAGCGTAGTGACCTCCTGT the value was -0.0667; for TCTTTCTTTTTCTTCCTGCGTC, -0.141; for TCAACTGAGAAATCCCTGGTGC, 0.598.

The target of another assay is PEG3. Described as above. Particulars: shRNA.
For TTATAGTATGACTCTTCTGAGA, the sensor-assay potency score (higher = more potent) was -1.1.
The same measure, in the same setting: for TTCAATGAAATGTCCTTCCAGT the value was 0.297; for TTCTTCTACCTGAATCTCTTGA, 0.127; for TAATCTCTCTGATACTCGCTGA, -0.226.
In turn, TTGATCTTCACCTTCTTCTGGG came in with a sensor-assay potency score (higher = more potent) of 0.701.
On the same count and under the same terms, as for TTTCTTTTTAGCACGAGCCTTC, the figure is -0.635; as for TTATCATCTGACATTCTGGGGA, 0.23; as for TTGATCGTGAATCGAGCCCTTC, -0.255.
Still for that read-out and setting: for TTCACTGACAGCCACACTGTGG the value was -0.755; for ATAACCTCTAGCATGAATCTTC, -0.113; for TTTGTCATCAGGGTCATCCTTC, 0.301.
The same measure, in the same setting: for TTGTGTTGAGGTCTTCGCTGGT the value was 0.119.

In the next assay the target is PELI3. Described as above. The note with it: shRNA.
Turning to TTGCTAGAGGCATCGAAGCCAG, the sensor-assay potency score (higher = more potent) was -0.912.
Same read-out and setting: for TCTGTGTCGCTATCATGTGTAT the value was -0.903.
Same read-out and setting: for TGGAACATGTCTGTGTCGCTAT the value was 0.131; for TCAATCATGTTCTCTGTGGAGC, -0.446; for ATCATGTGTATACTCCACTATG, -1.35.
Consider ATCATGTTCTCTGTGGAGCGGC, for which the sensor-assay potency score (higher = more potent) is -0.826.
Consider TATCATGTGTATACTCCACTAT, for which the sensor-assay potency score (higher = more potent) was -0.135.
Still for that read-out and setting: as for TGTCTGTGTCGCTATCATGTGT, the figure is -0.284.
Regarding AAGTCAATCATGTTCTCTGTGG, the sensor-assay potency score (higher = more potent) is -0.484.
Same read-out and setting: for TACACATTCCCACAGACCGAGA the value was -1.66; for ATTGGTGGTCAGTCCATCCATC, -0.798; for TGTATACTCCACTATGACCGAG, -0.429.

The target of another assay is PEX11G. The description is as above. The note with it: shRNA.
For TAGACAAACATGGCCAGGTCAT, the sensor-assay potency score (higher = more potent) was -0.9.
Still for that read-out and setting: as for CAGAACTCCACCAACCAGCTGG, the figure is -1.04.
Still for that read-out and setting: for TGGACACCACCAACAGACGTGT the value was -1.09; for TTTCAGCAGCATCCACAGGGAC, -0.746; for TTCAGCAGCATCCACAGGGACC, -1.68.
Regarding AACCAGAACTCCACCAACCAGC, the sensor-assay potency score (higher = more potent) is -1.17.
On the same count and under the same terms, as for TTGGGTGGACACCACCAACAGA, the figure is -1.13; as for TTCCCTAGGACGGAGACACAGC, -1.05.
